# Test results as given in article PMC7862700, “An all-to-all approach to the identification of sequence-specific readers for epigenetic DNA modifications on cytosine”.
# Experiments:
# Test in all cases: DAPPL (digital affinity profiling via proximity ligation, sequencing); 10 mM Tris-HCl pH 7.5, 50 mM NaCl, 1 mM DTT, 4% glycerol, room temperature, 30 min; GST-TFs on glutathione beads, 16-mer random dsDNA library, 0.1% formaldehyde crosslink after washing; high values mean tight binding
# FLI1 = target: T1, FLI1 (Homo sapiens, UniProt Q01543 1-452); settings: protein: recombinant; tags: N-terminal GST; dsDNA, one strand shown
# T1 sequence: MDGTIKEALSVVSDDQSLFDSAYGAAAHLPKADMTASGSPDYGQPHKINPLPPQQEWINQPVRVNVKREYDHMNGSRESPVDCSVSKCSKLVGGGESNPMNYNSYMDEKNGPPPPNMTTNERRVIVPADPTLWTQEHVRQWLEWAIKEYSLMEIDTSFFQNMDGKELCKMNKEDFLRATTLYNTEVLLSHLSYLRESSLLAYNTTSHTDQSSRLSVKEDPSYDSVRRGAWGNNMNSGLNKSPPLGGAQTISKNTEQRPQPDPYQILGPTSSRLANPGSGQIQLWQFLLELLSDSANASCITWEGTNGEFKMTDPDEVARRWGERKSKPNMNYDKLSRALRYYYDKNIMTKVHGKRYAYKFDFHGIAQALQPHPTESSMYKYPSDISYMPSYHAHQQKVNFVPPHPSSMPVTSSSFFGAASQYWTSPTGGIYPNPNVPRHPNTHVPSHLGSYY
# Method in brief: (§1)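 Yeast served to express human transcription factors as GST fusions, which were then captured on glutathione beads and labelled with DNA barcodes. Pooled with a tag-only sample, they were incubated with 200 nmole of a 16-mer random double-stranded DNA library for 30 min at room temperature in Tris/NaCl/DTT/glycerol buffer, washed, crosslinked with 0.1% formaldehyde, ligated by proximity, amplified by PCR and sequenced. Dividing each hexamer's read frequency for a factor by its frequency for the tag-only sample gives the binding signal.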
# ELK1 = target: T2, ELK1 (Homo sapiens, UniProt P19419 1-428); settings: protein: recombinant; tags: N-terminal GST; dsDNA, one strand shown
# T2 sequence: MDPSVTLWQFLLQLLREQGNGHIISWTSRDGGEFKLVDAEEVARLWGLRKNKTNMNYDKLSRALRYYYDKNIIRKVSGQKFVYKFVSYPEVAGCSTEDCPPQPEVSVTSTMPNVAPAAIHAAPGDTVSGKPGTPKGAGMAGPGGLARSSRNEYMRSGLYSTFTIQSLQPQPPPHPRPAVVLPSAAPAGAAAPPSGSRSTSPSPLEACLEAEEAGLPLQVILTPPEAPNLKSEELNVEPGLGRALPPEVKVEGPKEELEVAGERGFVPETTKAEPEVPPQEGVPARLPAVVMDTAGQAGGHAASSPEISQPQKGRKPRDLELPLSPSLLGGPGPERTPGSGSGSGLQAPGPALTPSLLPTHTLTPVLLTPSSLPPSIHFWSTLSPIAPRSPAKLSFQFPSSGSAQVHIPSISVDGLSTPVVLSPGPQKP
# Method in brief: as §1
# GABPA = target: T3, GABPA (Homo sapiens, UniProt Q06546 1-454); settings: protein: recombinant; tags: N-terminal GST; dsDNA, one strand shown
# T3 sequence: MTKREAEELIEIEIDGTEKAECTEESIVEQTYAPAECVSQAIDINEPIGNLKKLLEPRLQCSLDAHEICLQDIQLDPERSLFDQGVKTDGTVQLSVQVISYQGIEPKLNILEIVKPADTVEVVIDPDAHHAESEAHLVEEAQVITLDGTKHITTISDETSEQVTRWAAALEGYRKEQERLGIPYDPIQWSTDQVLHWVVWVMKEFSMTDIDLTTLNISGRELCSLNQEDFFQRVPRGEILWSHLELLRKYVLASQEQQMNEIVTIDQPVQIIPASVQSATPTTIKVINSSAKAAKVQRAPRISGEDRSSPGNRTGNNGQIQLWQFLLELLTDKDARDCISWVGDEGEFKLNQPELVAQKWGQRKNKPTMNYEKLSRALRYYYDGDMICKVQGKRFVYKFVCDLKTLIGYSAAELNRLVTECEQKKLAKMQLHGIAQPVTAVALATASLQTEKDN
# Method in brief: as §1
# ERG = target: T4, ERG (Homo sapiens, UniProt P11308 1-479); settings: protein: recombinant; tags: N-terminal GST; dsDNA, one strand shown
# T4 sequence: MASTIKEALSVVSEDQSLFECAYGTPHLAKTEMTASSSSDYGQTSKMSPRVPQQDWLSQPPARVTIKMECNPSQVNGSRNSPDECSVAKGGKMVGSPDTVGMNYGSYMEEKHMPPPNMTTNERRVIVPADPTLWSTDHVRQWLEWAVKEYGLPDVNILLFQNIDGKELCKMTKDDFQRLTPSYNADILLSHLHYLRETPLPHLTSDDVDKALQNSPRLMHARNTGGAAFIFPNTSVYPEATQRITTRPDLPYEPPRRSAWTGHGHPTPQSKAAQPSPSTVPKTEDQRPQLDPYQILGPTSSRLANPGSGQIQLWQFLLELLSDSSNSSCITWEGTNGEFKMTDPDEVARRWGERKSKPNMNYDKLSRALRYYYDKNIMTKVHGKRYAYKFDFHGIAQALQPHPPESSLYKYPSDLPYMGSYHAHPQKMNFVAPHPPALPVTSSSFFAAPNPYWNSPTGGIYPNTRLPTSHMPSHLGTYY
# Method in brief: as §1
# ELF1 = ELF1 (Homo sapiens, UniProt P32519 1-619); settings: protein: recombinant; tags: N-terminal GST; dsDNA, one strand shown
# Method in brief: as §1
# EHF = target: T5, EHF (Homo sapiens, UniProt Q9NZC4 1-300); settings: protein: recombinant; tags: N-terminal GST; dsDNA, one strand shown
# T5 sequence: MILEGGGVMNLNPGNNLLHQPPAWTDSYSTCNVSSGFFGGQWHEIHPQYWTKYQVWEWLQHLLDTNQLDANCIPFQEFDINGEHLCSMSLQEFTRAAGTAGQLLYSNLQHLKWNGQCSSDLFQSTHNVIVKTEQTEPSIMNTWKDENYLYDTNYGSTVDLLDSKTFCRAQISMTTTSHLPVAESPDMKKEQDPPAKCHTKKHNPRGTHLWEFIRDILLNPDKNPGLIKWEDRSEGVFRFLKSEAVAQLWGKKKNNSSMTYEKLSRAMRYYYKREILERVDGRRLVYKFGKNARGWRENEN
# Method in brief: as §1
# SPI1 = SPI1 (Homo sapiens, UniProt P17947 1-270); settings: protein: recombinant; tags: N-terminal GST; dsDNA, one strand shown
# Method in brief: as §1
# SPIB = SPIB (Homo sapiens, UniProt Q01892 1-262); settings: protein: recombinant; tags: N-terminal GST; dsDNA, one strand shown
# Method in brief: as §1
# ELK3 = target: T6, ELK3 (Homo sapiens, UniProt P41970 1-407); settings: protein: recombinant; tags: N-terminal GST; dsDNA, one strand shown
# T6 sequence: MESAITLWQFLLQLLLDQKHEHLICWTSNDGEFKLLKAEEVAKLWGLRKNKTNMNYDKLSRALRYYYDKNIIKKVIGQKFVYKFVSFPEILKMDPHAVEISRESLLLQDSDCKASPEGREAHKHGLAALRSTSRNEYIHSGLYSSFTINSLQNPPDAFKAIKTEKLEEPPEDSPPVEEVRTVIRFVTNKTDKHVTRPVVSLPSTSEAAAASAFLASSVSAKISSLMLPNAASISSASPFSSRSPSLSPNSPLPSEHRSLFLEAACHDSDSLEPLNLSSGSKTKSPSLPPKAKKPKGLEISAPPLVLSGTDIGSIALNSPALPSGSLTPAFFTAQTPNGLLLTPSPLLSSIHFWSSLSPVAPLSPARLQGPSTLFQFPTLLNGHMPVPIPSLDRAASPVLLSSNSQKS
# Method in brief: as §1
# FEV = target: T7, FEV (Homo sapiens, UniProt Q99581 1-238); settings: protein: recombinant; tags: N-terminal GST; dsDNA, one strand shown
# T7 sequence: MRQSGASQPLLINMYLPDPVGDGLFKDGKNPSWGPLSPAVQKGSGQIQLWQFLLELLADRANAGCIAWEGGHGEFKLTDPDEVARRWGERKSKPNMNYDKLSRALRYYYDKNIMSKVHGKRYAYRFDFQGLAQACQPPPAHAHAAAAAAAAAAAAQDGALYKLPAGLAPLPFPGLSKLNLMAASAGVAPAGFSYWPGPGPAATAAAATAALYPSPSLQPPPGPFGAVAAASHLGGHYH
# Method in brief: as §1
# ETV5 = ETV5 (Homo sapiens, UniProt P41161 1-510); settings: protein: recombinant; tags: N-terminal GST; dsDNA, one strand shown
# Method in brief: as §1
# HSF1 = HSF1 (Homo sapiens, UniProt Q00613 1-529); settings: protein: recombinant; tags: N-terminal GST; chain copies: 3; dsDNA, one strand shown
# Method in brief: as §1
# SPIC = target: T8, SPIC (Homo sapiens, UniProt Q8N5J4 1-248); settings: protein: recombinant; tags: N-terminal GST; dsDNA, one strand shown
# T8 sequence: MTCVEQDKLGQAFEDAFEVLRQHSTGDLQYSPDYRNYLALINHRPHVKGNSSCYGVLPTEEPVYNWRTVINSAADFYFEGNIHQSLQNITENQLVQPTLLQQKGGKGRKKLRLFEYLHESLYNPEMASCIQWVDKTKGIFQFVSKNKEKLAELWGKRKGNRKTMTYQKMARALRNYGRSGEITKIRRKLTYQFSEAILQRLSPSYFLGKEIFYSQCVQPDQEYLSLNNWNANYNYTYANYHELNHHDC
# Method in brief: as §1
# ELF4 = ELF4 (Homo sapiens, UniProt Q99607 1-663); settings: protein: recombinant; tags: N-terminal GST; dsDNA, one strand shown
# Method in brief: as §1
# ELK4 = target: T9, ELK4 (Homo sapiens, UniProt P28324-2 1-405); settings: protein: recombinant; tags: N-terminal GST; dsDNA, one strand shown
# T9 sequence: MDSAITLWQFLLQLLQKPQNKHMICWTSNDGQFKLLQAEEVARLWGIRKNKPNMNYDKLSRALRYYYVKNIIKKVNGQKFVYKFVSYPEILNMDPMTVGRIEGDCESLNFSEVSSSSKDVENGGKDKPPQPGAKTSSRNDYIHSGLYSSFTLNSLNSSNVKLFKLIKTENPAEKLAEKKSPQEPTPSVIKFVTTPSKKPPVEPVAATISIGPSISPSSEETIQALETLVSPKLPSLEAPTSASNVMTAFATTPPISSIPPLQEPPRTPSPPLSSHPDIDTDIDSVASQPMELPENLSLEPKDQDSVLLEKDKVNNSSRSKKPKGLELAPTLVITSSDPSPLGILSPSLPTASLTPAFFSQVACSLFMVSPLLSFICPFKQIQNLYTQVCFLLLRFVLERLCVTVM
# Method in brief: as §1
# ETV2 = target: T10, ETV2 (Homo sapiens, UniProt O00321 1-342); settings: protein: recombinant; tags: N-terminal GST; dsDNA, one strand shown
# T10 sequence: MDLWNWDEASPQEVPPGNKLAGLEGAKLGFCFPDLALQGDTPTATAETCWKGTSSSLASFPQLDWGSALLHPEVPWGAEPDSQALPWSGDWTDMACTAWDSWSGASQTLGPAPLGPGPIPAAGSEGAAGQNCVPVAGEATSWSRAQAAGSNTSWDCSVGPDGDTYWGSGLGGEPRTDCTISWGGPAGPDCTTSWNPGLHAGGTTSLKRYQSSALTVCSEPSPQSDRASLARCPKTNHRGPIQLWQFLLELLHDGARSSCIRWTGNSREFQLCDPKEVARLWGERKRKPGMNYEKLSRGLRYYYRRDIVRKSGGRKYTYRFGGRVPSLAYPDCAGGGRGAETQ
# Method in brief: as §1
# ELF3 = target: T11, ELF3 (Homo sapiens, UniProt P78545 1-371); settings: protein: recombinant; tags: N-terminal GST; dsDNA, one strand shown
# T11 sequence: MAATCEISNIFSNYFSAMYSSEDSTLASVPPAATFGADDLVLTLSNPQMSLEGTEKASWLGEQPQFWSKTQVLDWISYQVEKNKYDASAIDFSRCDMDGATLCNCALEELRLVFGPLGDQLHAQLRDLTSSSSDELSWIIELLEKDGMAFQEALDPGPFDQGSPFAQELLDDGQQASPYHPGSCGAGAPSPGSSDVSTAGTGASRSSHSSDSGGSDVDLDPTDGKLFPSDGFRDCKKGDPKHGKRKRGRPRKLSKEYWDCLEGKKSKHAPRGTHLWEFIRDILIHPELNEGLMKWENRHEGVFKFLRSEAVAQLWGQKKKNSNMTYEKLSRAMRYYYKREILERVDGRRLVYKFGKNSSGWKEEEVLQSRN
# Method in brief: as §1
# CRX = CRX (Homo sapiens, UniProt O43186 1-299); settings: protein: recombinant; tags: N-terminal GST; dsDNA, one strand shown
# Method in brief: as §1
# ETV1 = ETV1 (Homo sapiens, UniProt P50549 1-477); settings: protein: recombinant; tags: N-terminal GST; dsDNA, one strand shown
# Method in brief: as §1
# Sequence of CRX (O43186 whole entry): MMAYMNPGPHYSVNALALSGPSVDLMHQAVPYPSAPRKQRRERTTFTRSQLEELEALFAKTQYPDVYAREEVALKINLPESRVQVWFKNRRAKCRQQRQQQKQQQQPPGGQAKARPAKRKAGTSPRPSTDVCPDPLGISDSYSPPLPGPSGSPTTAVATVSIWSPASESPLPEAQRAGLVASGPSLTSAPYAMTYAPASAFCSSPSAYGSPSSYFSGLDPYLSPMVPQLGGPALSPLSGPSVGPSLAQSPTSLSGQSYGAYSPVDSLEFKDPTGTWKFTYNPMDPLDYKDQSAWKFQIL
# Sequence of ELF1 (P32519 whole entry): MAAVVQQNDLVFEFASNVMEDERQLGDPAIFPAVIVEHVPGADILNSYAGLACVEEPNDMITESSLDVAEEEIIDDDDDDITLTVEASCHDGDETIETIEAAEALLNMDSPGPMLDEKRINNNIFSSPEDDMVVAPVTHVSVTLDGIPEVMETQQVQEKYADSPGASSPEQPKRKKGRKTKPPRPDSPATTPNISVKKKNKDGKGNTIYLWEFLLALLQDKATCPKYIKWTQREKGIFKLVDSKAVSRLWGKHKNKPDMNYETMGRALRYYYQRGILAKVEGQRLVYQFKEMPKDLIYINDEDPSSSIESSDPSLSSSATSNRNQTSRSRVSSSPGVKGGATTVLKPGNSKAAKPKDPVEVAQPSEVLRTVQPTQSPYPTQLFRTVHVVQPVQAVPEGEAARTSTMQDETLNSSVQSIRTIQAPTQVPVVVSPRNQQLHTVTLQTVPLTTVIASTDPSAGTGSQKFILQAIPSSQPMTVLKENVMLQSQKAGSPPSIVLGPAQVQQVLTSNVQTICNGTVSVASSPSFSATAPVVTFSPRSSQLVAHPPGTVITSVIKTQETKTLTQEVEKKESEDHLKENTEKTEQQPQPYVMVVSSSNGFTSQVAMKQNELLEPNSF
# Sequence of ELF4 (Q99607 whole entry): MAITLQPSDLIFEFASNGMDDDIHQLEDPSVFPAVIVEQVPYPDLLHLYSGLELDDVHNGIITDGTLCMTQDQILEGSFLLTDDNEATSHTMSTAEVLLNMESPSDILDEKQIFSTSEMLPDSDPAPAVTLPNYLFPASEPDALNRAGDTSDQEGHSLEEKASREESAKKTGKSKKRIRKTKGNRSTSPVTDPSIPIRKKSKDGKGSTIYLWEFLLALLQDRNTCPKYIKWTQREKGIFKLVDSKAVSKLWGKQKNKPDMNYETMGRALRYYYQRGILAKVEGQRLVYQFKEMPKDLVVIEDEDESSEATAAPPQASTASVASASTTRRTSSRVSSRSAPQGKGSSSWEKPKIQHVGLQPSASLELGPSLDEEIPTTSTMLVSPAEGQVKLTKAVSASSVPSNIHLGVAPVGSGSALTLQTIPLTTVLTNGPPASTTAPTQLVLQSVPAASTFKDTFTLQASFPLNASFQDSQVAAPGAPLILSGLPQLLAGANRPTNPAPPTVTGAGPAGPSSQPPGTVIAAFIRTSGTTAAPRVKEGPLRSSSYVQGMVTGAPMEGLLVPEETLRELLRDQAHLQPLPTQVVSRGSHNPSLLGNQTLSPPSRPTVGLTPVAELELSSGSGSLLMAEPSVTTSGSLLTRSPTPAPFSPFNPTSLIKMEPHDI
# Sequence of ETV5 (P41161 whole entry): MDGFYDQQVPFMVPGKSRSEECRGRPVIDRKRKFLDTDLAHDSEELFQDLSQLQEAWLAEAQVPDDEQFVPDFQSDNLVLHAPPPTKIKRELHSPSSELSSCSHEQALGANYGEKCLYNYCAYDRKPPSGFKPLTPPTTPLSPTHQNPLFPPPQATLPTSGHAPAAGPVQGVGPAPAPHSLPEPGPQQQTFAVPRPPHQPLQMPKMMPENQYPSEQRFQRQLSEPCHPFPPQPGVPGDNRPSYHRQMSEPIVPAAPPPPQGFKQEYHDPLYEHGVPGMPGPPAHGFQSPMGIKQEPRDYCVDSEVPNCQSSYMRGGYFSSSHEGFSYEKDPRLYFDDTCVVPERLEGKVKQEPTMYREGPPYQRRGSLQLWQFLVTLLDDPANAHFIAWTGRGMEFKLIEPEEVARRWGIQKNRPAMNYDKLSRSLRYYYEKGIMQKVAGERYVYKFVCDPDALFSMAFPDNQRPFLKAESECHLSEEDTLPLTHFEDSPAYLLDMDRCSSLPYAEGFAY
# Sequence of HSF1 (Q00613 whole entry): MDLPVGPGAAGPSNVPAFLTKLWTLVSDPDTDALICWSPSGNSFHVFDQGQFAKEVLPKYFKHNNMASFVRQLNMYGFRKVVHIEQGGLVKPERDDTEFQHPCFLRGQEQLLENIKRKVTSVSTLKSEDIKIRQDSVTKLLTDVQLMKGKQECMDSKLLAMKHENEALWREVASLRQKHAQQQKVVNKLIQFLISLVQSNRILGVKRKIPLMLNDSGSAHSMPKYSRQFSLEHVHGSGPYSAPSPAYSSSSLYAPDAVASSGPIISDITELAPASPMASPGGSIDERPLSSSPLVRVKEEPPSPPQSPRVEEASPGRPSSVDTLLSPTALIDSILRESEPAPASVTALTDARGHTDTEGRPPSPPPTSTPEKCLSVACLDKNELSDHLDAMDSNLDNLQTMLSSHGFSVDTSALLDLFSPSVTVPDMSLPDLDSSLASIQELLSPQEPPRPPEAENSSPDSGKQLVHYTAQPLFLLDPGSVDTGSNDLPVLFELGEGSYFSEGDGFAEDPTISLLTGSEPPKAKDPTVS
# Sequence of ETV1 (P50549 whole entry): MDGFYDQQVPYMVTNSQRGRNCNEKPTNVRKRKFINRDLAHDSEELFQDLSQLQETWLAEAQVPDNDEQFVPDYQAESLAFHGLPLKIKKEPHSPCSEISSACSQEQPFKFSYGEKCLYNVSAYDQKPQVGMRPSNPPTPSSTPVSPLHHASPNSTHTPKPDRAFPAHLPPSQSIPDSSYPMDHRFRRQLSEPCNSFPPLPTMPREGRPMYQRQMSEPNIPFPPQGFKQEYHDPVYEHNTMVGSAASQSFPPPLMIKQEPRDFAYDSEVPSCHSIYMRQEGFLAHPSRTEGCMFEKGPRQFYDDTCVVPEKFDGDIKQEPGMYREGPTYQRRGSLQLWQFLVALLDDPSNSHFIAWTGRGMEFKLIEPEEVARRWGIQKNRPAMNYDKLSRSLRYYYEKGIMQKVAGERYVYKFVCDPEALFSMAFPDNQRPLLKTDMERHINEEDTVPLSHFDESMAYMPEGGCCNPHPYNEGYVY
# Sequence of SPIB (Q01892 whole entry): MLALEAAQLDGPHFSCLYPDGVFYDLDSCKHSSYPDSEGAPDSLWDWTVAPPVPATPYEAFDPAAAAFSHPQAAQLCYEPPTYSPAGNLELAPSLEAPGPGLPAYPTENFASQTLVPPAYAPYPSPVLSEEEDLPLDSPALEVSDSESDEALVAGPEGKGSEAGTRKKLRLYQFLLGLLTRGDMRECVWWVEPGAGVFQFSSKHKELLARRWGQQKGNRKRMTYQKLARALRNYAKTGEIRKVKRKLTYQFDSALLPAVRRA
sequence,measurement,setting,value
ATTGTT,binding signal,FLI1,"1.49 fold enrichment (6-mer frequency, TF over GST control)"
same,binding signal,ELK1,"1.42 fold enrichment (6-mer frequency, TF over GST control)"
same,binding signal,GABPA,"1.55 fold enrichment (6-mer frequency, TF over GST control)"
same,binding signal,ERG,"1.48 fold enrichment (6-mer frequency, TF over GST control)"
same,binding signal,ELF1,"1.38 fold enrichment (6-mer frequency, TF over GST control)"
same,binding signal,EHF,"1.53 fold enrichment (6-mer frequency, TF over GST control)"
same,binding signal,SPI1,"1.45 fold enrichment (6-mer frequency, TF over GST control)"
same,binding signal,SPIB,"1.57 fold enrichment (6-mer frequency, TF over GST control)"
same,binding signal,ELK3,"1.55 fold enrichment (6-mer frequency, TF over GST control)"
same,binding signal,FEV,"1.52 fold enrichment (6-mer frequency, TF over GST control)"
same,binding signal,ETV5,"1.57 fold enrichment (6-mer frequency, TF over GST control)"
same,binding signal,HSF1,"1.63 fold enrichment (6-mer frequency, TF over GST control)"
same,binding signal,SPIC,"1.45 fold enrichment (6-mer frequency, TF over GST control)"
same,binding signal,ELF4,"1.41 fold enrichment (6-mer frequency, TF over GST control)"
same,binding signal,ELK4,"1.4 fold enrichment (6-mer frequency, TF over GST control)"
same,binding signal,ETV2,"1.57 fold enrichment (6-mer frequency, TF over GST control)"
same,binding signal,ELF3,"1.49 fold enrichment (6-mer frequency, TF over GST control)"
same,binding signal,CRX,"1.55 fold enrichment (6-mer frequency, TF over GST control)"
same,binding signal,ETV1,"1.47 fold enrichment (6-mer frequency, TF over GST control)"
